# Data published in PubChem BioAssay AID720697 (Broad Institute, 2013).
# Potency and affinity values are given separately. Records with an inconclusive call do not appear. Values without a mark were called inactive.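 The calls were made as follows: active = signal loss with fitted half-maximal concentration at or below twice the top valid tested dose in every test run; inconclusive = runs disagree, flat 30 to 70% signal loss, or poor fit; inactive = all runs flat, opposite direction, or potency beyond limit.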
# Assay: HEK293T cytotoxicity, dose response, cytotoxicity control for miR-122 modulator project, cell-based, inhibitor set, cherry-pick, set 2 (AID 720697);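 also: 0% = median of neutral control wells and -100% = MG132 positive control wells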
# Details: HEK293T viability, CellTiter-Glo luminescence, 48 h; series mostly up to 26 µM; activity change, negative = cytotoxicity: at the top concentration
row,SMILES,"activity change, negative = cytotoxicity"
1,CN(C[C@H]1[C@H](c2ccccc2)[C@@H](CO)N1CC1CC1)C(=O)c1cccc(F)c1,87.6% [at 23.5 µM]
2,CC(C)OCCCNC(=O)c1ccncc1,79.6%
3,Cc1ccc(-n2ncc(C(=O)Nc3cc(Cl)ccc3C)c2C2CCNCC2)cc1C,-26%
4,COCC(=O)N(C[C@@H]1[C@@H](c2ccccc2)[C@H](CO)N1C(=O)NC(C)C)C(C)C,64.9%
